Source: PubChem BioAssay (National Center for Advancing Translational Sciences (NCATS))
Hits are enriched below; roughly 1.3% of the tested compounds scored in any of these assays.
RE007 growth inh = less growth of the S. pombe RE007 Vpr strain. S. pombe RE007 Vpr strain, BacTiter-Glo ATP luminescence, 24 h. Potency, µM (top dose mostly 92.2 µM), without a hit: top-dose activity change, negative = less growth, hits mostly inhibitors. actives 0.21% (n = 360,000); active = well fitted falling curve with a large enough effect; inconclusive = small, poorly fitted or top-dose-only effect; inactive = no such curve, though single readings can be large or run the other way; also: nearly all actives have a fitted effect of over 50% in size
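Fission yeast strain RE007, carrying one chromosomally integrated HIV-1 vpr copy, was seeded at OD 0.01 in PMG+AL medium with 23 nL pinned compound. After 24 h at 30 °C and 99% humidity, viability was read by BacTiter-Glo luminescence.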
Vaccinia mCherry = inhibitors of vaccinia virus infection (mCherry reporter signal) | Vaccinia virus mCherry reporter infection, fluorescence | Potency, µM (top dose mostly 36.5 µM), for the others: at the top dose activity change, negative = inhibition, actives largely listed as inhibitors | actives 0.63% (n = 310,000) | AID 720579; calls by dose curve; tested in A549 cells; also: nearly all actives have a fitted effect of over 35% in size
Vaccinia Venus = vaccinia inhibition (Venus reporter); actives 0.46% (n = 330,000); AID 720580; Potency, µM (series often up to 36.5 µM), inactives show at the highest dose activity change, negative = inhibition, most hits filed as inhibitors; Vaccinia virus Venus reporter expression, fluorescence; calls by dose curve; tested in A549 cells; also: nearly all actives have a fitted effect of over 30% in size
AMA1-RON2 inh = disrupts binding of P. falciparum AMA1 to RON2 | AlphaScreen AMA1-biotinylated RON2 peptide binding | Potency, µM (titrated, usually from 58.2 µM), inactives show at the highest dose activity change, negative = inhibition, actives largely listed as inhibitors | actives 0.2% (n = 360,000) | AID 720542;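 also: 0% = vehicle wells and -100% = peptide control; nearly all actives have a fitted effect of over 45% in size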
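AMA1 (3D7) with his tag at 25 nM final met compounds first, then biotinylated RON2 peptide at 25 nM; detection used donor plus acceptor beads, 10 µg/mL apiece, read by AlphaScreen after 30 min at room temperature.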
Tb PYK inh = T. brucei pyruvate kinase inhibition; Q57TT1; TbPYK enzyme, Kinase-Glo Plus ATP luminescence, 45 min; Potency, µM (doses to about 76.8 µM), for inactives: at the top dose activity, negative = inhibition, hits mostly inhibitors; actives 0.12% (n = 410,000); AID 624173; also: nearly all actives have a fitted effect of over 50% in size
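Luminescence from Kinase-Glo Plus, added after a 45-minute room-temperature reaction, served as the end-point read-out. The enzyme and substrate were preincubated with compound before ADP (130 uM final) initiated turnover. Concentration-effect curves came from normalized qHTS data.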
LmPK inhibitor = blocks Leishmania mexicana pyruvate kinase activity; actives 0.37% (n = 290,000); Potency, µM (series often up to 57.5 µM), for inactives: at the top dose activity change, negative = inhibition, most hits filed as inhibitors; purified LmPK, Kinase-Glo ATP luminescence, 1 h
Target sequence (Q27686 whole entry, looked up): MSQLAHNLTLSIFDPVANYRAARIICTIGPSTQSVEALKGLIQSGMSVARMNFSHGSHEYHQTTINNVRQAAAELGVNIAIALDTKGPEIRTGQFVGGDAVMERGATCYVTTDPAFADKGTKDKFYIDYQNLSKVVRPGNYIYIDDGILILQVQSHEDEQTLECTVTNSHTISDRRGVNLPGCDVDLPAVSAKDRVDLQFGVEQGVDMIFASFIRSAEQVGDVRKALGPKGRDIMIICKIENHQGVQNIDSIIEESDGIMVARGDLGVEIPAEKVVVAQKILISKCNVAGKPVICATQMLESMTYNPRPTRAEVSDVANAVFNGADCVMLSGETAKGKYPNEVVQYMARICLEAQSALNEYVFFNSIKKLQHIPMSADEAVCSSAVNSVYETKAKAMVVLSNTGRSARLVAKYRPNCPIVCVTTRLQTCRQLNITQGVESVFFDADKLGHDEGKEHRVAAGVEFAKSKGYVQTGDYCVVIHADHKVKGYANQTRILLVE
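0.1 nM LmPK, 0.5 mM PEP, 0.1 mM ADP; 50 mM imidazole pH 7.2, 7 mM MgCl2, 50 mM KCl; 1 h RT. Kinase-Glo luminescence readout, normalized to no-enzyme (full inhibition) and uninhibited wells.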
The depositor's hits bear a star; i = inactive; ? = inconclusive; nt = not tested or not shown. Unless noted, calls follow the shape of the dose curve; as a rule, active = well fitted curve in the direction sought with a large enough effect; inconclusive = small, poorly fitted or top-dose-only effect, or another doubt; inactive = no such curve, though single readings can be large; an effect the other way counts as inactive or inconclusive. Unless noted, % is scaled to controls: 0 for no effect and ±100 for the full control effect; potency is read from the fitted curve at half-maximal effect.

SMILES	RE007 growth inh	Vaccinia mCherry	Vaccinia Venus	AMA1-RON2 inh	Tb PYK inh	LmPK inhibitor
C=CCn1c(SCC(=O)Nc2sccc2C(N)=O)nc2ccc(Cl)cc2c1=O	6%	nt	?	3%	-9%	2%
Nc1c2c(nc3ccc(Br)cc13)N(c1ccccc1)CC2	-3%	-1%	-10%	-16%	10%	-14%
Cc1ccccc1C(=O)N1CCc2c(cnc(C)c2CNC(=O)CN2CCCCC2)C1	nt	-19%	-4%	nt	nt	nt
COc1ccc(C(C#N)=C2C=C(Cl)C(=NO)C=C2Cl)cc1	-9%	?	?	22µM*	-1%	nt
COc1ccc(Sc2cnn(-c3ccccc3)c(=O)c2Cl)cc1	2%	13µM*	?	1%	-2%	2%
CNC(=O)C(=O)NCC1OCCN1S(=O)(=O)c1ccc([N+](=O)[O-])cc1 (centres undefined)	-6%	-22%	?	57%	-18%	-1%
O=C(/C=C/c1ccc([N+](=O)[O-])cc1)NCc1cccnc1	-2%	i	-2%	-8%	6%	0%
COC(=O)c1ccc(Cn2c(O)c(N=NC(N)=S)c3ccccc32)o1	22%	nt	nt	63%	0%	7%
C=CC(=O)Nc1ccc(Nc2nc(NC3CCC(N(C)C)CC3)nc3c2ncn3C(C)C)cc1 (centres undefined)	1%	?	1.1µM*	-17%	-1%	nt
CCCOc1ccc(C(=O)NNC(=S)NC(=O)c2ccco2)cc1	-2%	11µM*	?	78%	-10%	-2%
COc1ccc(CN(Cc2ccccc2)C(=O)c2cccc(C#N)c2)cc1COc1ccc(NC(C)=O)cc1	nt	-4%	-21%	nt	nt	nt
O=C(NCc1ccco1)c1nc2c(nnn2Cc2ccccc2Cl)c(=O)[nH]1	-7%	13µM*	11µM*	19%	13%	5%
CN(C)c1cccc2c1C(=O)c1ccccc1C2=O	?	-21%	-13%	11µM*	-22%	-15%
Cn1cnc([N+](=O)[O-])c1Oc1ccc2ccccc2c1	-11%	6.3µM*	7.9µM*	-26%	0%	-7%
COc1cc(/C=N/NC(=O)CCn2cnc(-c3ccccc3)c2-c2ccccc2)ccc1O	-24%	8.9µM*	?	?	-4%	-4%
N/C(=N\OCc1ccccc1)c1nonc1N	0%	nt	nt	19%	-5%	?
COc1cc(CN2CCOc3ccc(CN4CCC(O)(c5cccnc5)CC4)cc3C2)ccc1F	nt	-13%	-1%	nt	nt	nt
Fc1cccc(NCc2cn3ccccc3n2)c1	7%	nt	nt	3%	2%	-22%
Cn1cnnc1Sc1ccc(CN2CCOc3ccc(C4=CCCCC4)cc3C2)o1	nt	-18%	-15%	nt	nt	nt
NC(=O)c1ccc(-c2nc(-c3ccc4c(c3)OCCO4)c(-c3ccccn3)[nH]2)cc1	nt	nt	nt	nt	0%	nt
Nc1cccc(-c2c[nH]c3ncc(-c4cccnc4)cc23)c1	12%	?	10µM*	-26%	-9%	nt
COc1ccccc1N1CCN(C(c2ccc(N(C)C)cc2)c2nnnn2CCc2ccccc2)CC1 (centres undefined)	13%	-20%	-15%	20µM*	2%	3%
CCOc1ccc(Nc2c3ccccc3nc3ccccc23)cc1	-14%	5.6µM*	?	-17%	2%	0%
O=C(c1ccco1)N1CCN(C(=O)c2cc(-c3ccncc3)nc3ccc(Br)cc23)CC1	-25%	nt	15%	4%	-5%	nt
C#CCN(C[C@@H]1[C@@H](OC(=O)NCc2ccccc2F)[C@@H](OC(=O)NCc2ccccc2F)Cn2c(=O)ccc(=O)n21)S(=O)(=O)c1ccc(C)cc1	-14%	?	7.1µM*	-12%	-8%	nt
COC1=CC(=O)c2ccccc2C1=O	22µM*	?	?	6%	-6%	nt
